Screening results as filed in PubChem.
Hits are enriched below; roughly 2.1% of the tested compounds scored in any of these assays.
D2 ag-1 – D2 dopamine receptor (human) agonism. P14416. HEK293 T-REx D2 cells, calcium flux agonist mode. activation, % at 2 µM. hit rate 0.53% among 340,000;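 active means activation over 3 SD above normal in the single-dose calcium agonist read, cut at about 30% in these data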; further: 0% is about no effect
Target sequence (P14416 whole entry, looked up): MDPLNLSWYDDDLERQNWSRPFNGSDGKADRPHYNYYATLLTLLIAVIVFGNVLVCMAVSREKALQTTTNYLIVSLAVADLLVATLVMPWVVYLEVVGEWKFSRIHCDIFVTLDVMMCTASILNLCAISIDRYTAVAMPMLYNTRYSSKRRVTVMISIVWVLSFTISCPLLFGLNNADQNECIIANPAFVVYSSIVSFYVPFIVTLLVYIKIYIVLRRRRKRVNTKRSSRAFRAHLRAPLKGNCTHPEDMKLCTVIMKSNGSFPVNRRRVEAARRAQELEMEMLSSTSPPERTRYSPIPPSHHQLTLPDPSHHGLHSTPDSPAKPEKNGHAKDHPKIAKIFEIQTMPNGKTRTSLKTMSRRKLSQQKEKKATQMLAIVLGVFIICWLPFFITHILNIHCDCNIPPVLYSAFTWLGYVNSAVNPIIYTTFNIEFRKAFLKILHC
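In this primary screen, compounds producing a positive calcium signal within 180 s of addition to tetracycline-induced, force-coupled HEK293 Trex D2 cells are flagged; cells are dye-loaded with a no-wash calcium kit beforehand.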
LDHA block – inhibitors of human lactate dehydrogenase A. P00338. purified LDHA, NADH/diaphorase-resazurin fluorescence; active compounds read low. activity change, % (values are at about 110 or 230 µM). hit rate 0.15% among 480,000. AID 1347041; in the data active means activity change below about -30%; inconclusive means mostly about -25% to -30%;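 further: plate controls were DMSO wells for no effect and wells without enzyme for full effect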
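Enzyme activity of human lactate dehydrogenase 5 (2 nM; 0.06 mM NADH, 0.2 mM pyruvate, 5 min, RT) is measured via a resazurin/diaphorase fluorescence readout of residual NADH.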
D2 PAM-1 – positive allosteric modulators of human D2 dopamine receptor | P14416 | DiscoveRx D2 beta-arrestin cells, luminescence, 90 min; 100% = 57 uM dopamine signal | potentiation, % (concentration not given with the values) | hit rate 0.23% among 360,000; in the data active means potentiation above about 50%; inconclusive means mostly about 30% to 49%
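D2 cells co-treated with compound plus 50 nM dopamine (EC20) for 90 min at 37 deg C to detect potentiation. Beta-arrestin recruitment was read as enzyme-fragment luminescence after 1 h at ambient temperature. Full response was set by 57 uM dopamine.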
D2 ag-2 – human D2 receptor agonism in beta-arrestin assay; P14416; DiscoveRx PathHunter D2 beta-arrestin, luminescence, 90 min; 100% = 57 uM dopamine signal; activation, % (no concentration beside the values); hit rate 0.084% among 360,000; AID 624465; in the data active means activation above about 40%; inconclusive means between about 15% and that limit
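Agonist mode: compounds alone added to overnight-plated D2 PathHunter cells for 90 min at 37 C, with 57 uM final dopamine (EC100) defining full response. Beta-arrestin recruitment detected by chemiluminescent reagent, read after 1 h at ambient temperature.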
D2 antagonist – D2 dopamine receptor (human) antagonism. P14416. HEK293 TREx D2 cells, calcium flux, dopamine EC80. inhibition, % at 10 µM. hit rate 2% among 340,000; in the data active means inhibition above about 30%; inactive means below that, where a call was filed; further: 0% is about no effect
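HEK293 T-REx D2 cells, tet-induced, calcium dye no-wash. Cpd pintool add, 180 s kinetic, then EC80 DA, 180 s kinetic. Ca flux read.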
D2 PAM-2 – positively modulates the human D2 dopamine receptor allosterically | hit rate 0.34% among 340,000 | HEK293 T-REx D2, calcium flux, EC20 dopamine potentiation | P14416 | potentiation, % at 10 µM;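 active means potentiation over 3 SD above the plate norm, cut at about 30% in these data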; further: 0% is about no effect
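Calcium flux readout, no-wash dye, 1 read/s. Inducible HEK293 Trex D2 line, overnight 30 C. Compound alone 180 s (agonist flags), then EC20 dopamine, another 180 s to score potentiation.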
The depositor's hits bear a star; ? = inconclusive; . = no result shown.

SMILES	D2 ag-1	LDHA block	D2 PAM-1	D2 ag-2	D2 antagonist	D2 PAM-2
CCc1ccc(C2(O)CC(C(F)(F)F)=NN2C(=O)Cc2ccc([N+](=O)[O-])cc2)cc1 (stereo not given)	-0.2	4.5	-12.5	-3.4	32.8*	-4.8
COCCNc1nc(-c2ccccc2)nc2ccccc12	1.2	-1.1	-2.2	7.5	-5.5	8.4
COC(=O)C1CCCCN1S(=O)(=O)c1c(F)cccc1F (stereo not given)	.	-0.1	.	.	.	.
COCCNc1nc2ccccc2n2cnnc12	-0.8	-3.3	-0.9	-0.7	8.1	8.6
Cc1cc(Cl)ccc1OCCCC(=O)N1CCN(C)CC1	-0.6	-4.0	-26.8	-0.2	32.2*	-12.1
COc1ccc(N(C(=O)CNC(=O)c2cccs2)C(C(=O)NCC2CCCO2)c2ccccc2)cc1 (stereo not given)	-0.1	-0.2	-1.8	4.1	80.4*	-16.3
CCn1c(COc2ccccc2C)nnc1SCC(=O)NCc1ccccc1	-0.1	-3.5	-21.9	-3.2	-5.2	1.4
CN(CC(=O)Nc1ccc2[nH]c(=O)[nH]c2c1)Cc1ccc2c(c1)OCO2	.	-0.9	.	.	.	.
O=C(NC12CC3CC(CC(C3)C1)C2)C1(c2cccc(F)c2)CCC1	.	-7.8	.	.	.	.
C#CCSc1nccc(-c2nn(-c3ccc(C)cc3)ccc2=O)n1	0.5	1.7	-32.1	-4.2	32.3*	-18.3
CCCCC(=O)Nc1sc2c(c1-c1nc3ccccc3s1)CCN(C(C)C)C2	.	11.1	.	.	.	.
O=C(Nc1ccc(Cl)cc1C(F)(F)F)C(Sc1nnc(-c2cccs2)o1)c1ccccc1 (stereo not given)	1.5	-2.5	-12.3	-2.9	10.4	-11.3
CCOC(=O)N1CCN(C(=O)COC(=O)COc2c(C)cc(C)cc2C)CC1	.	-4.1	-4.9	-4.6	.	.
O=C(CC1SC(N2CCOCC2)=NC1=O)Nc1cc([N+](=O)[O-])ccc1Cl (stereo not given)	-0.4	-6.8	-13.5	-5.2	54.4*	-20.8
O=C(COc1ccc(Br)cc1)NCC1COc2ccccc2O1 (stereo not given)	-0.2	-1.4	-24.3	1.8	33.4*	-23.8
CC(=O)c1ccc(NC(=O)COC(=O)c2csc(NCc3ccccc3)n2)cc1	.	-0.2	.	.	.	.
Cc1ccc(N/N=C/c2ccc(Br)cc2)cc1Cl	.	-22.9	.	.	.	.
COc1ccc(Cn2c(C)nc3c(c2=O)c2nc4ccccc4nc2n3Cc2ccco2)cc1	.	-6.1	0.5	-0.1	.	.
COc1ccccc1CNC(=O)c1cccc2c1C(=O)N(Cc1cccnc1)C2	-1.1	2.0	-1.1	-5.9	-12.3	30.6*
Cc1cccc(NC(=O)c2c(C)nc3ccccn23)c1	0.2	-9.2	-2.9	-2.1	40.1*	0.1
CC(NC(=O)CCc1ncc(-c2ccc(Cl)cc2)o1)c1ccc2c(c1)NC(=O)CO2 (stereo not given)	.	-4.9	.	.	.	.
COc1ccc(N(C(=O)c2ccccc2OC(C)=O)C(C)C2CC2)cc1 (stereo not given)	-0.7	-3.6	-4.2	-1.9	30.5*	-25.4
N/C(=N\OS(=O)(=O)c1ccc(Cl)cc1)c1ccncc1	1.0	-1.0	67.0*	?	0.6	0.3
Cc1c(C(=O)C(=O)N(Cc2ccccc2)C(C)C)c2ccccc2n1C	.	7.7	.	.	.	.
CC(Sc1ncccn1)C(=O)Nc1ccc2c(c1)OCCO2 (stereo not given)	.	-2.1	-36.2	-2.7	.	.
SMILES	D2 ag-1	LDHA block	D2 PAM-1	D2 ag-2	D2 antagonist	D2 PAM-2
O=C(/C=C/c1ccc(S(=O)(=O)N2CCOCC2)cc1)N1CCCCC1	0.3	-3.3	-1.7	-5.2	7.4	-10.1
CCOc1ccc(C2C(C#N)=C(N)SC(N)=C2C#N)c(OCC)c1	0.5	23.3	9.4	2.1	30.6*	-0.4
Cc1cccc(/C=C/c2ccc3c([N+](=O)[O-])cccc3n2)c1	.	-1.0	.	.	.	.
CC1CCc2cc(F)ccc2N1C(=O)C12CCC(C)(C(=O)O1)C2(C)C (stereo not given)	0.0	-5.9	0.7	-3.2	32.0*	-5.4
CCC(C)NCCOc1ccc(C)cc1[N+](=O)[O-] (stereo not given)	0.3	-20.9	-20.6	-4.5	53.7*	-21.2
CCOc1cc2[nH]c(=O)n(CCCCC(=O)N3CCCCCC3)c(=O)c2cc1OCC	0.8	-6.2	-4.5	1.4	16.2	36.4*
CC(=O)Nc1ccccc1/C=C/c1ccc2c(C)ccc(O)c2n1	1.8	-1.5	-9.4	2.5	33.2*	9.2
O=S(CCc1ccncc1)Cc1ccc2c3c(cccc13)CC2 (stereo not given)	.	28.4	.	.	.	.
COCCNC(=S)N/N=C(\C)c1ccc(C)c([N+](=O)[O-])c1	-1.7	-5.0	-6.3	2.0	32.3*	-1.6
O=C(N/N=C/c1ccsc1)C1CC1	0.1	2.7	-3.0	-1.8	0.3	39.6*
CSc1c(CC(=O)NCCO)n(C)c2ccccc12	0.2	-2.3	2.3	-0.3	1.9	2.6
O=C(NC1CC1)C(NCc1cccc(C(F)(F)F)c1)c1ccc(F)cc1 (stereo not given)	.	0.4	.	.	.	.
COc1ccc(CNCc2ccco2)cc1OCc1ccccc1	-0.7	-21.8	-28.2	-4.9	37.4*	16.0
Cc1ccc(SCCNS(C)(=O)=O)cc1	-0.1	-5.3	-16.1	-1.4	-11.7	35.9*
CC(=O)N1CCN(c2ccc(NCc3ccc(C)cc3)cc2)CC1	0.1	24.7	29.9	-1.4	-5.1	-16.5
CC1(NC(=O)c2cccc(S(=O)(=O)N3CCCc4ccccc43)c2)CCS(=O)(=O)C1 (stereo not given)	0.5	-3.6	10.4	-0.8	-39.8	-1.4
O=c1c(Cl)nc2cc(Cl)ccc2n1CCNc1ncc(C(F)(F)F)cc1Cl	0.1	-3.9	18.0	-2.4	0.8	46.6*
COc1ccc(C)cc1S(=O)(=O)NCCC1=CCCCC1	0.9	-0.1	-16.9	-3.0	18.2	6.9
COc1ccc(NC(=O)N2CCC(C(=O)c3ccc4c(c3)OCCO4)CC2)cc1	-0.6	-9.6	-4.2	-2.4	6.9	32.6*
N#Cc1ccc(N2CCC(C(=O)Nc3ccc(S(=O)(=O)N4CCCC4)cc3)CC2)nc1	.	32.7	.	.	.	.
O=C(CNC(=O)c1cccs1)N/N=C/c1c(F)cccc1Cl	0.1	-2.4	1.3	-0.8	30.5*	-7.7
OC(COCc1cccs1)CN1CCCCCC1 (stereo not given)	-0.6	-1.4	-28.3	1.2	-2.8	29.7
COC(=O)C1Cc2c([nH]c3ccccc23)C2(CCN(Cc3ccccc3)CC2)N1 (stereo not given)	4.2	7.5	-12.0	-5.4	75.0*	-31.6
